Bioassay records deposited in PubChem BioAssay by National Center for Advancing Translational Sciences (NCATS).
RORgamma inh: qHTS for inhibitors of ROR gamma transcriptional activity; 310,000 compounds, 5.4% hits; Drosophila S2 Gal4-RORgamma UAS-luciferase reporter, 20 h; Nuclear receptor ROR-gamma (Mus musculus), P51450; Potency, µM (titrated, usually from 53.6 µM), for the others: at the top dose activity change, negative = inhibition, actives largely listed as inhibitors; AID 2551, 2010; further: potency means the concentration at half of the fitted maximal effect; on the % scale 0 is the no-effect control and ±100 the full control effect; nearly all actives have a fitted effect of over 60% in size
Target sequence (P51450 whole entry, looked up, the tested form may be a part): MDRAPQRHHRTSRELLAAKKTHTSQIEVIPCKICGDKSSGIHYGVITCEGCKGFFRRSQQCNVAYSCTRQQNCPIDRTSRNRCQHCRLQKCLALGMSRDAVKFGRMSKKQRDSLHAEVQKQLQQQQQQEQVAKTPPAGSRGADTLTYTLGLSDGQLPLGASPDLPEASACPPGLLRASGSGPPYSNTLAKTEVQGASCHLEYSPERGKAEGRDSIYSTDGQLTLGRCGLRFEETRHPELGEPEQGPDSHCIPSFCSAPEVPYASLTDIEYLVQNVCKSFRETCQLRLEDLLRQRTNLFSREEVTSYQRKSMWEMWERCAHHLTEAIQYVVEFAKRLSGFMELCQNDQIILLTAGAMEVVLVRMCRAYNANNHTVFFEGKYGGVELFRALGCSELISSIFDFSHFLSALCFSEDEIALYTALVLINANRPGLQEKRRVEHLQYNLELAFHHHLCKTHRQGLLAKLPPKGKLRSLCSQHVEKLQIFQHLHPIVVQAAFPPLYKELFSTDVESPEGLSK
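ROR gamma transcriptional activity was tracked as Gal4-UAS luciferase output in stably transfected Drosophila Schneider cells, with compound added 1 hr before 700 uM copper sulfate induction and a 20 hr ambient-temperature incubation.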
VP16 counter: VP16 counterscreen qHTS for inhibitors of ROR gamma transcriptional activity | 310,000 compounds, 3.5% hits | Drosophila S2 Gal4-VP16 UAS-luciferase, luminescence, 20 h | Potency, µM (series often up to 53.6 µM), without a hit: at the highest dose activity, negative = inhibition, actives largely listed as inhibitors;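 further: Gal4-VP16 expression switched on by copper sulfate through the metallothionein promoter; potency means the concentration at half of the fitted maximal effect; on the % scale 0 is the no-effect control and ±100 the full control effect; nearly all actives have a fitted effect of over 50% in size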
Six1-Eya2 blk: qHTS Assay for Inhibitors of the Six1/Eya2 Interaction. activity change, % (concentration not given with the values). Homeobox protein SIX1 (Homo sapiens) + Protein phosphatase EYA2 (Homo sapiens), …. 360,000 compounds, 0.56% hits. AlphaScreen GST-Six1/His-Eya2 binding, biochemical; stronger effect = lower value; in the data active means activity change below about -65%; inconclusive means mostly about -30% to -63%; further: on the % scale 0 is the no-effect control and ±100 the full control effect
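Six1/Eya2 binding was read as AlphaScreen signal after compounds were pinned into GST-Six1 plus His-tagged Eya2 (5X stock 250/500 nM) in pH 8.0 Tris/NaCl/TCEP buffer, beads added, then incubated 1 h, 37 C, dark.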
p53 reactivation: qHTS assay for re-activators of p53 using a Luc reporter; H1299 p53-A138V BP100-luciferase reporter, luminescence, 24 h; Potency, µM (top dose mostly 92.2 µM), without a hit: at the top dose activity change, positive = activation, most hits filed as activators; AID 504706, 2011; 320,000 compounds, 0.063% hits; further: potency means the concentration at half of the fitted maximal effect; % of control where 0% means no effect; nearly all actives have a fitted effect of over 45% in size
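p53-null H1299 cells stably carrying temperature-sensitive p53-A138V and a BP100-luciferase reporter were pinned with compounds (4-point, 1:5 series) and held 24 hrs at 37 deg C. Luminescence was read 10 min after detection reagent.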
CtBP-E1A inh: qHTS Assay for Inhibitors of the CtBP/E1A Interaction; CtBP / adenovirus E1A interaction (AlphaScreen); AlphaScreen GST-E1A/His-CtBP binding, 1536-well; stronger effect = lower value; activity change, % (concentration not given with the values); 340,000 compounds, 0.49% hits; in the data active means activity change below about -65%; inconclusive means mostly about -30% to -63%; further: on the % scale 0 is the no-effect control and ±100 the full control effect
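AlphaScreen with 125 nM GST-E1A and 125 nM His-CtBP (5X stocks) in Tris pH 8.0, 300 mM NaCl, BSA, Tween 20, TCEP. Compounds preincubated 2 h at 37 deg C, then glutathione donor/nickel acceptor beads added for 1 h at 37 deg C in dark.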
* = called active by the depositor; ? = inconclusive; / = not tested or not shown; [ ] = another dose, or the depositor's remark. Rows were chosen to be rich in hits. Some 5.4% of all compounds tested hit in one or more screens of this group. Unless noted, the call rests on the fitted dose curve; in most records, active means well fitted curve in the direction sought with a large enough effect; inconclusive means small, poorly fitted or top-dose-only effect, or another doubt; inactive means no such curve, though single readings can be large; an effect the other way counts as inactive or inconclusive.

SMILES	RORgamma inh	VP16 counter	Six1-Eya2 blk	p53 reactivation	CtBP-E1A inh
CCCCCC(=O)NNC(=S)NC(=O)c1cccc([N+](=O)[O-])c1	3.5µM*	5µM*	-3	0%	-1
O=C1c2ccc(Br)cc2C(=O)N1c1ccc(Cl)cn1	-6%	-6%	5	/	10
COc1ccc(N2CC(C(=O)Nc3ccc([N+](=O)[O-])cc3Br)CC2=O)cc1 (configuration not stated)	15%	-10%	-7	-4%	-5
COc1ccc(-c2nnc(NC(=O)C(C)C)o2)cc1	11µM*	?	-7	19%	-6
Cc1ccc(C)c(-c2cc(C(=O)NC3CC3)c3ccccc3n2)c1	-4%	4%	1	-1%	-13
CCN(C(=S)Nc1ccc(Oc2ccccc2)cc1)c1ccccc1	13µM*	18µM*	-7	10%	-8
Cc1ccc(/C=N\NC(=O)c2cncc(Br)c2)o1	5µM*	?	-12	-4%	-25
COc1cccc(NC(=S)N/N=C2/CCCCc3ccccc32)c1	3.5µM*	5µM*	-21	?	?
O=C(O)c1ccccc1-c1ccccc1C(=O)Nc1ccc2oc(=O)c3ccccc3c2c1	/	/	?	/	-6
Cc1ccc(-n2c([C@@H]3C[C@H]3c3ccccc3)n[nH]c2=S)cc1	2.8µM*	?	-1	7%	-1
S=C(NCCSCc1c(Cl)cccc1Cl)Nc1ccccc1	2µM*	5µM*	-11	6%	-8
O=C(Cc1ccccc1)N/N=C/c1ccc([N+](=O)[O-])s1	?	?	0	15%	-1
O=C(Nc1nc2c(s1)COc1ccccc1-2)c1cccs1	?	5%	0	?	0
O=C(NCC(F)(F)F)c1ccc(S(=O)(=O)N2CCN(C(=O)C3CCCO3)CC2)cc1 (configuration not stated)	/	/	0	12%	/
CCCCC/C=C\C\C=C/C=C/C=C/[C@@H](O)[C@@H](O)CCCC(=O)O	-36%	3%	/	/	/
COC(=O)Cn1c(CN2CCN(c3ccc(F)cc3)CC2)nc2c1c(=O)n(C)c(=O)n2C	-30%	2.8µM*	8	-1%	-2
O=C(c1ccncc1)N1CCC2(CCCN(Cc3nccs3)C2)CC1	1%	-17%	/	/	/
COC(=O)[C@H](COC(C)(C)C)NC(=O)O[C@@H]1C(=O)c2ccc(OC)cc2O[C@H]1c1ccc2c(c1)OCO2	-16%	-9%	/	/	/
CCCC(=O)N1CCC1(C)C(=O)NS(=O)(=O)c1ccccc1Cl (configuration not stated)	/	/	5	/	-3
O=C(N/N=C/c1cc([N+](=O)[O-])ccc1O)NC12CC3CC(CC(C3)C1)C2	3.5µM*	?	-7	?	-11
O=C1c2ccccc2C(=O)N1Cc1nc2ccccc2c(=O)n1Cc1ccco1	20%	1%	3	7%	7
CC(C)=NO[C@@H](C)c1cc(-c2c(C)cc(C)cc2C)no1	10%[10 µM]	-7%[10 µM]	/	/	/
Cc1cc2nc(C3CCCN(C(=S)Nc4ccccc4C)C3)[nH]c2cc1C (configuration not stated)	20µM*	-15%	-1	7%	-5
CCO[C@H]1OC(C(=O)O)=C[C@@H](C)[C@@H]1CCCO	5%	5%	6	-3%	-1
CN(C)Cc1ccccc1-c1nc(NC2CCNCC2)c2ccccc2n1	2%	-13%	/	/	/
Cc1nc2c3c(-c4ccccc4)c(-c4ccccc4)oc3ncn2n1	0%	2%	/	10%	/
O=[N+]([O-])c1ccccc1/C=C\C=N\N1CCN(c2ccccc2)CC1	?	0%	-66*	12%	-23
Cc1ccc2[nH]c(C(=O)Nc3ccc(F)cc3)cc2c1	10µM*	16%	2	?	4
CCc1nc2ccccc2c(C(=O)Nc2ccc(C)cc2)c1C	-24%	5%	1	/	/
